Experimental data from the supplement of paper PMC9794691.

Key:
H1975 [1] = assay: area under confluence curve of osimertinib + compound combination regimen (DTP regrowth); compare to osimertinib-only DTP control AUC of the same experiment (AUC (confluence x time, arbitrary))
Procedure, shortened: (§1)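 The area under the IncuCyte confluence–time curve, calculated in Prism and taken as the median of triplicates where available, is the value reported. It was measured in EGFR-mutant NSCLC lines that received the EGFR inhibitor either alone, followed by a test compound, or together with a fixed-dose test compound until the persister stage (10–21 days) and then drug-free medium. Medium was refreshed every 3–4 days until the inhibitor-only wells were confluent again.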

HCC2279 [2] = assay: as above
Procedure, shortened: as §1

HCC2935 [3] = assay: as above
Procedure, shortened: as §1

HCC4006 [4] = assay: as above
Procedure, shortened: as §1

HCC827 [5] = assay: as above
Procedure, shortened: as §1

II-18 [6] = assay: as above
Procedure, shortened: as §1

H1975 [7] = assay: area under confluence curve of compound monotherapy; compare to DMSO control AUC of the same experiment (AUC (confluence x time, arbitrary))
Procedure, shortened: (§2)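 EGFR-mutant adenocarcinoma lines (RPMI 1640, 10% FBS, 37 °C, 5% CO2) were seeded at 20,000–30,000 cells/well in 48-well plates and next day given test compound alone at one dose (highest with <50% parental inhibition, or 1 uM), refreshed after PBS washes every 3–4 days, then drug-free from DTP stage (10–21 days). IncuCyte confluence was tracked until EGFR-inhibitor-only wells regrew. Area under the confluence curve came from Prism (median of triplicates where run), beside same-experiment vehicle AUC.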

HCC2279 [8] = assay: as above; conditions: DMSO control AUC in same experiment: 14404
Procedure, shortened: as §2

HCC2935 [9] = assay: as above; conditions: DMSO control AUC in same experiment: 19215
Procedure, shortened: as §2

HCC4006 [10] = assay: as above; conditions: DMSO control AUC in same experiment: 18415
Procedure, shortened: as §2

HCC827 [11] = assay: as above; conditions: DMSO control AUC in same experiment: 21320
Procedure, shortened: as §2

II-18 [12] = assay: as above; conditions: DMSO control AUC in same experiment: 11834
Procedure, shortened: as §2

SMILES: C[C@@H](Nc1cc(F)cc(F)c1)c1cc(C(=O)N(C)C)cc2c(=O)cc(N3CCOCC3)oc12 + C=CC(=O)Nc1cc(Nc2nccc(-c3cn(C)c4ccccc34)n2)c(OC)cc1N(C)CCN(C)C [osimertinib]
- area under confluence curve (H1975 [1]; test compound dose 1000 nM, dosing schedule: sequential, osimertinib-only DTP control AUC in same experiment: 15943, DMSO control AUC in same experiment: 20657): 8220
- area under confluence curve (H1975 [1]; test compound dose 1000 nM, dosing schedule: upfront, osimertinib-only DTP control AUC in same experiment: 27804, DMSO control AUC in same experiment: 20657): 13700
- area under confluence curve (HCC2279 [2]; test compound dose 1000 nM, dosing schedule: sequential, osimertinib-only DTP control AUC in same experiment: 21824, DMSO control AUC in same experiment: 29252): 8080
- area under confluence curve (HCC2279 [2]; test compound dose 1000 nM, dosing schedule: upfront, osimertinib-only DTP control AUC in same experiment: 43517, DMSO control AUC in same experiment: 29252): 21600
- area under confluence curve (HCC2935 [3]; test compound dose 1000 nM, dosing schedule: sequential, osimertinib-only DTP control AUC in same experiment: 6271, DMSO control AUC in same experiment: 13875): 5860
- area under confluence curve (HCC2935 [3]; test compound dose 1000 nM, dosing schedule: upfront, osimertinib-only DTP control AUC in same experiment: 10360, DMSO control AUC in same experiment: 13875): 5800
- area under confluence curve (HCC4006 [4]; test compound dose 1000 nM, dosing schedule: sequential, osimertinib-only DTP control AUC in same experiment: 19238, DMSO control AUC in same experiment: 16638): 10300
- area under confluence curve (HCC4006 [4]; test compound dose 1000 nM, dosing schedule: upfront, osimertinib-only DTP control AUC in same experiment: 21234, DMSO control AUC in same experiment: 16638): 5440
- area under confluence curve (HCC827 [5]; test compound dose 1000 nM, dosing schedule: sequential, osimertinib-only DTP control AUC in same experiment: 8266, DMSO control AUC in same experiment: 27404): 3540
- area under confluence curve (HCC827 [5]; test compound dose 1000 nM, dosing schedule: upfront, osimertinib-only DTP control AUC in same experiment: 13929, DMSO control AUC in same experiment: 27404): 3910
- area under confluence curve (II-18 [6]; test compound dose 1000 nM, dosing schedule: sequential, osimertinib-only DTP control AUC in same experiment: 21014, DMSO control AUC in same experiment: 18482): 12100
- area under confluence curve (II-18 [6]; test compound dose 1000 nM, dosing schedule: upfront, osimertinib-only DTP control AUC in same experiment: 27084, DMSO control AUC in same experiment: 18482): 10200

SMILES: O=C(c1cc(Cc2n[nH]c(=O)c3ccccc23)ccc1F)N1CCN(C(=O)C2CC2)CC1 [Olaparib]
- area under confluence curve (H1975 [7]; 1000 nM, DMSO control AUC in same experiment: 15857): 12200
- area under confluence curve (HCC2279 [8]; 1000 nM): 14700
- area under confluence curve (HCC2935 [9]; 1000 nM): 20800
- area under confluence curve (HCC4006 [10]; 1000 nM): 19900
- area under confluence curve (HCC827 [11]; 1000 nM): 20700
- area under confluence curve (II-18 [12]; 1000 nM): 10800

SMILES: Cc1nc(N2CCC3(CC2)CO[C@@H](C)[C@H]3N)c(CO)nc1-c1cccc(Cl)c1Cl + C=CC(=O)Nc1cc(Nc2nccc(-c3cn(C)c4ccccc34)n2)c(OC)cc1N(C)CCN(C)C [osimertinib]
- area under confluence curve (H1975 [1]; test compound dose 1000 nM, dosing schedule: sequential, osimertinib-only DTP control AUC in same experiment: 22968, DMSO control AUC in same experiment: 15857): 15500
- area under confluence curve (H1975 [1]; test compound dose 1000 nM, dosing schedule: upfront, osimertinib-only DTP control AUC in same experiment: 27164, DMSO control AUC in same experiment: 15857): 17800
- area under confluence curve (HCC2279 [2]; test compound dose 1000 nM, dosing schedule: sequential, osimertinib-only DTP control AUC in same experiment: 26096, DMSO control AUC in same experiment: 14404): 16900
- area under confluence curve (HCC2279 [2]; test compound dose 1000 nM, dosing schedule: upfront, osimertinib-only DTP control AUC in same experiment: 33120, DMSO control AUC in same experiment: 14404): 21000
- area under confluence curve (HCC2935 [3]; test compound dose 1000 nM, dosing schedule: sequential, osimertinib-only DTP control AUC in same experiment: 22314, DMSO control AUC in same experiment: 19215): 19500
- area under confluence curve (HCC2935 [3]; test compound dose 1000 nM, dosing schedule: upfront, osimertinib-only DTP control AUC in same experiment: 29846, DMSO control AUC in same experiment: 19215): 27200
- area under confluence curve (HCC4006 [4]; test compound dose 1000 nM, dosing schedule: sequential, osimertinib-only DTP control AUC in same experiment: 12791, DMSO control AUC in same experiment: 18415): 9900
- area under confluence curve (HCC4006 [4]; test compound dose 1000 nM, dosing schedule: upfront, osimertinib-only DTP control AUC in same experiment: 17269, DMSO control AUC in same experiment: 18415): 14300
- area under confluence curve (HCC827 [5]; test compound dose 1000 nM, dosing schedule: sequential, osimertinib-only DTP control AUC in same experiment: 15330, DMSO control AUC in same experiment: 21320): 6150
- area under confluence curve (HCC827 [5]; test compound dose 1000 nM, dosing schedule: upfront, osimertinib-only DTP control AUC in same experiment: 20798, DMSO control AUC in same experiment: 21320): 13400
- area under confluence curve (II-18 [6]; test compound dose 1000 nM, dosing schedule: sequential, osimertinib-only DTP control AUC in same experiment: 8624, DMSO control AUC in same experiment: 11834): 2640
- area under confluence curve (II-18 [6]; test compound dose 1000 nM, dosing schedule: upfront, osimertinib-only DTP control AUC in same experiment: 10856, DMSO control AUC in same experiment: 11834): 3200

SMILES: CN(C)CCCOc1ccc(-c2ccc3ncc4c(c3c2)n(C2CCOCC2)c(=O)n4C)cn1
- area under confluence curve (H1975 [7]; 300 nM, DMSO control AUC in same experiment: 26223): 22300
- area under confluence curve (HCC2279 [8]; 300 nM): 14100
- area under confluence curve (HCC2935 [9]; 300 nM): 21000
- area under confluence curve (HCC4006 [10]; 300 nM): 20100
- area under confluence curve (HCC827 [11]; 300 nM): 20700
- area under confluence curve (II-18 [12]; 300 nM): 12300

SMILES: Cn1cnc2c(F)c(Nc3ccc(Br)cc3Cl)c(C(=O)NOCCO)cc21 [Selumetinib] + C=CC(=O)Nc1cc(Nc2nccc(-c3cn(C)c4ccccc34)n2)c(OC)cc1N(C)CCN(C)C [osimertinib]
- area under confluence curve (H1975 [1]; test compound dose 300 nM, dosing schedule: sequential, osimertinib-only DTP control AUC in same experiment: 12533, DMSO control AUC in same experiment: 14522): 2580
- area under confluence curve (H1975 [1]; test compound dose 300 nM, dosing schedule: upfront, osimertinib-only DTP control AUC in same experiment: 18969, DMSO control AUC in same experiment: 14522): 10100
- area under confluence curve (HCC2279 [2]; test compound dose 300 nM, dosing schedule: sequential, osimertinib-only DTP control AUC in same experiment: 15997, DMSO control AUC in same experiment: 40085): 8900
- area under confluence curve (HCC2279 [2]; test compound dose 300 nM, dosing schedule: upfront, osimertinib-only DTP control AUC in same experiment: 28057, DMSO control AUC in same experiment: 40085): 9080
- area under confluence curve (HCC2935 [3]; test compound dose 300 nM, dosing schedule: sequential, osimertinib-only DTP control AUC in same experiment: 7139, DMSO control AUC in same experiment: 15413): 12800
- area under confluence curve (HCC2935 [3]; test compound dose 300 nM, dosing schedule: upfront, osimertinib-only DTP control AUC in same experiment: 19044, DMSO control AUC in same experiment: 15413): 9550
- area under confluence curve (HCC4006 [4]; test compound dose 300 nM, dosing schedule: sequential, osimertinib-only DTP control AUC in same experiment: 14882, DMSO control AUC in same experiment: 10921): 9590
- area under confluence curve (HCC4006 [4]; test compound dose 300 nM, dosing schedule: upfront, osimertinib-only DTP control AUC in same experiment: 18913, DMSO control AUC in same experiment: 10921): 11700
- area under confluence curve (HCC827 [5]; test compound dose 300 nM, dosing schedule: sequential, osimertinib-only DTP control AUC in same experiment: 18675, DMSO control AUC in same experiment: 48895): 11400
- area under confluence curve (HCC827 [5]; test compound dose 300 nM, dosing schedule: upfront, osimertinib-only DTP control AUC in same experiment: 25542, DMSO control AUC in same experiment: 48895): 11100
- area under confluence curve (II-18 [6]; test compound dose 300 nM, dosing schedule: sequential, osimertinib-only DTP control AUC in same experiment: 21014, DMSO control AUC in same experiment: 18482): 16200
- area under confluence curve (II-18 [6]; test compound dose 300 nM, dosing schedule: upfront, osimertinib-only DTP control AUC in same experiment: 27084, DMSO control AUC in same experiment: 18482): 14400
